# The panel holds about 79,000 compounds, 15% with a hit somewhere; the sample as a whole holds those more often. The source made the active and inactive calls. Cut-off read from the data, not from the text of the source: active = growth inhibition above about 70%; inactive = the rest.
# Assay: NCI Yeast Anticancer Drug Screen. Data for the bub3 strain (AID 167)
# Conditions: S. cerevisiae bub3 mutant strain, at 50.0 µM, stronger effect = higher value
# Procedure, shortened: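 Part of a panel of yeast mutants defective in DNA damage repair or cell cycle regulation. Each strain is grown with compound, and inhibition is calculated relative to solvent-treated cultures.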
row,Structure (SMILES),growth inhibition
1,CN(C)Cc1ccccc1O,5.65% (inactive)
2,CC(=O)c1cc(Cl)ccc1OCC(O)CNc1ccc(Cl)cc1C(=O)c1ccccc1 (stereo not given),-3.85% (inactive)
3,O=C1C(CN2CCCCC2)CCC1CN1CCCCC1 (stereo not given),14.1% (inactive)
4,CCC(=O)NC(C(=O)O)C(C)(C)S (stereo not given),2.4% (inactive)
5,C[N+]1(C)CCCC(CO)(c2ccccc2)CC1 (stereo not given),14.9% (inactive)
6,O=c1c(Br)c(-c2ccccc2)[nH]c2ccccc12,-5.7% (inactive)
7,N#Cc1cc2ccccc2n(Cc2ccccc2)c1=O,3.75% (inactive)
8,COC(=O)CCNC(=O)OCc1ccccc1,-49.6% (inactive)
9,CCN(CC)CCn1cnc(C#N)c1N,1.65% (inactive)
10,O=C1CCC(c2ccccc2)(C2CCN(Cc3ccc(F)cc3)CC2)C(=O)N1 (stereo not given),3.45% (inactive)
11,CCOP(=O)(OCC)c1c(C(=O)OC)cc(=O)[nH]c1-c1ccc(C)cc1,53.7% (inactive)
12,O=C(O)[Si](c1ccccc1)(c1ccccc1)c1ccccc1,20.1% (inactive)
13,CC1CCc2cc(Br)ccc2N1N (stereo not given),-4.8% (inactive)
14,CC(=O)Nc1[nH]ncc1C#N,13.3% (inactive)
15,CC1(c2cccc(N)c2)OCCO1,12.7% (inactive)
16,[S-]c1n[n+](-c2ccccc2)c(-c2ccc(Cl)cc2)s1,-4.85% (inactive)
17,CNC(=O)OCc1c(COC(=O)NC)c(C)n(-c2ccc(F)cc2)c1C,50.3% (inactive)
18,CN(C)CCN(C)CCN(C)CCN(C)C,5.9% (inactive)
19,COC(=N)c1nnn(-c2ccccc2)n1,2.05% (inactive)
20,COc1ccc(NC(=O)Oc2ccccc2-c2ccccc2)cc1,-6.7% (inactive)

row,Structure (SMILES),growth inhibition
1,CC1=CC(C)(C)NC(=S)N1c1ccc(O)cc1,6.8% (inactive)
2,CCCCCNC(=O)CCC,7.05% (inactive)
3,CCOC(=O)c1[nH]c(CC(=O)O)c(C(=O)OC)c1C,26.5% (inactive)
4,COC(=O)C1=C(C(=O)OC)SC(=CC#CC=C2SC(C(=O)OC)=C(C(=O)OC)S2)S1,-12.8% (inactive)
5,[O-]c1csc2n(-c3ccccc3)c3ccccc3[n+]12,-4.65% (inactive)
6,COC1CC(OC2CCC3(C)C(=CCC4C3C(OC(C)=O)C(OC(=O)CC(C)C)C3(C)C(C(C)=O)CCC43O)C2)OC(C)C1OC1CC(OC)C(OC2CC(OC)C(OC3OC(C)C(O)C(OC)C3O)C(C)O2)C(C)O1 (stereo not given),-1.9% (inactive)
7,O=C(CNC(=O)c1ccccc1)NCS(=O)(=O)O,19.2% (inactive)
8,CC1CC(N2CSC(=S)N(C3CC(C)CC(C)(C)C3)C2)CC(C)(C)C1 (stereo not given),3.9% (inactive)
9,COC(=O)c1cc(Cl)c(C(=O)OC)cc1Cl,7.4% (inactive)
10,Cc1ccc(SSCC(O)C(O)CSSc2ccc(C)cc2)cc1 (stereo not given),-5.6% (inactive)
11,CCOC(=O)/C(C#N)=C/c1ccc([N+](=O)[O-])cc1,0.35% (inactive)
12,CCC/C=C1\CCC(CN(C)C)C1=O (stereo not given),-11.9% (inactive)
13,OC1(c2ccc(-c3ccccc3)cc2)c2ccccc2-c2ccccc2C1(O)c1ccc(-c2ccccc2)cc1 (stereo not given),6.3% (inactive)
14,CC(=O)Nc1ccc(I)cc1,-7.65% (inactive)
15,N#CC1=C(O)NC(O)=C(C#N)C12C(=O)Nc1ccccc12,13.2% (inactive)
16,NC1=C(O)/C(=N/NS(=O)(=O)c2ccccc2)C(c2cccc(Cl)c2)O1 (stereo not given),11.7% (inactive)
17,CN(N=O)C(N)=NC(=O)c1ccccc1,-16.1% (inactive)
18,NC(=O)NCc1ccc(CNC(N)=O)cc1,3.25% (inactive)
19,COc1cccc2c1CCC(=O)C2C (stereo not given),13.6% (inactive)
20,C/C(=N/NC(N)=O)C1CCC(C)CC1 (stereo not given),8.2% (inactive)

# Assay: NCI Yeast Anticancer Drug Screen. Data for the mlh1 rad18 strain (AID 175)
# Conditions: S. cerevisiae mlh1 rad18 strain growth inhibition; at 50.0 µM; stronger effect = higher value
# Procedure, shortened: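 Test agents were incubated with a yeast strain of defined genotype (DNA damage repair defect). Inhibition of growth was derived by comparison with vehicle-exposed cultures.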
row,Structure (SMILES),growth inhibition
1,CN(C)Cc1ccccc1O,-51.5% (inactive)
2,CC(=O)c1cc(Cl)ccc1OCC(O)CNc1ccc(Cl)cc1C(=O)c1ccccc1 (stereo not given),7.15% (inactive)
3,O=C1C(CN2CCCCC2)CCC1CN1CCCCC1 (stereo not given),51.5% (inactive)
4,CCC(=O)NC(C(=O)O)C(C)(C)S (stereo not given),-3.95% (inactive)
5,C[N+]1(C)CCCC(CO)(c2ccccc2)CC1 (stereo not given),7.7% (inactive)
6,O=c1c(Br)c(-c2ccccc2)[nH]c2ccccc12,7.7% (inactive)
7,N#Cc1cc2ccccc2n(Cc2ccccc2)c1=O,-9.55% (inactive)
8,COC(=O)CCNC(=O)OCc1ccccc1,-75% (inactive)
9,CCN(CC)CCn1cnc(C#N)c1N,-0.2% (inactive)
10,O=C1CCC(c2ccccc2)(C2CCN(Cc3ccc(F)cc3)CC2)C(=O)N1 (stereo not given),4.8% (inactive)
11,CCOP(=O)(OCC)c1c(C(=O)OC)cc(=O)[nH]c1-c1ccc(C)cc1,61.3% (inactive)
12,O=C(O)[Si](c1ccccc1)(c1ccccc1)c1ccccc1,48.1% (inactive)
13,CC1CCc2cc(Br)ccc2N1N (stereo not given),27.8% (inactive)
14,CC(=O)Nc1[nH]ncc1C#N,18% (inactive)
15,CC1(c2cccc(N)c2)OCCO1,11.9% (inactive)
16,[S-]c1n[n+](-c2ccccc2)c(-c2ccc(Cl)cc2)s1,0.45% (inactive)
17,CNC(=O)OCc1c(COC(=O)NC)c(C)n(-c2ccc(F)cc2)c1C,-12.2% (inactive)
18,CN(C)CCN(C)CCN(C)CCN(C)C,-6.7% (inactive)
19,COC(=N)c1nnn(-c2ccccc2)n1,-17.9% (inactive)
20,COc1ccc(NC(=O)Oc2ccccc2-c2ccccc2)cc1,-12.3% (inactive)

row,Structure (SMILES),growth inhibition
1,CC1=CC(C)(C)NC(=S)N1c1ccc(O)cc1,15.8% (inactive)
2,CCCCCNC(=O)CCC,40.9% (inactive)
3,CCOC(=O)c1[nH]c(CC(=O)O)c(C(=O)OC)c1C,7.3% (inactive)
4,COC(=O)C1=C(C(=O)OC)SC(=CC#CC=C2SC(C(=O)OC)=C(C(=O)OC)S2)S1,1.6% (inactive)
5,[O-]c1csc2n(-c3ccccc3)c3ccccc3[n+]12,6.65% (inactive)
6,COC1CC(OC2CCC3(C)C(=CCC4C3C(OC(C)=O)C(OC(=O)CC(C)C)C3(C)C(C(C)=O)CCC43O)C2)OC(C)C1OC1CC(OC)C(OC2CC(OC)C(OC3OC(C)C(O)C(OC)C3O)C(C)O2)C(C)O1 (stereo not given),-83.5% (inactive)
7,O=C(CNC(=O)c1ccccc1)NCS(=O)(=O)O,11.3% (inactive)
8,CC1CC(N2CSC(=S)N(C3CC(C)CC(C)(C)C3)C2)CC(C)(C)C1 (stereo not given),-0.4% (inactive)
9,COC(=O)c1cc(Cl)c(C(=O)OC)cc1Cl,8.6% (inactive)
10,Cc1ccc(SSCC(O)C(O)CSSc2ccc(C)cc2)cc1 (stereo not given),10.1% (inactive)
11,CCOC(=O)/C(C#N)=C/c1ccc([N+](=O)[O-])cc1,8.4% (inactive)
12,CCC/C=C1\CCC(CN(C)C)C1=O (stereo not given),15.1% (inactive)
13,OC1(c2ccc(-c3ccccc3)cc2)c2ccccc2-c2ccccc2C1(O)c1ccc(-c2ccccc2)cc1 (stereo not given),7.05% (inactive)
14,CC(=O)Nc1ccc(I)cc1,21.9% (inactive)
15,N#CC1=C(O)NC(O)=C(C#N)C12C(=O)Nc1ccccc12,10.3% (inactive)
16,NC1=C(O)/C(=N/NS(=O)(=O)c2ccccc2)C(c2cccc(Cl)c2)O1 (stereo not given),21.7% (inactive)
17,CN(N=O)C(N)=NC(=O)c1ccccc1,-35.3% (inactive)
18,NC(=O)NCc1ccc(CNC(N)=O)cc1,3.35% (inactive)
19,COc1cccc2c1CCC(=O)C2C (stereo not given),22.9% (inactive)
20,C/C(=N/NC(N)=O)C1CCC(C)CC1 (stereo not given),31% (inactive)
